Calls of active or inactive are those of the source. How the source made its calls: active means hit-call score of the fitted dose curve at least 0.9, where 1 is the maximum; inactive means score below 0.9.
How the values were obtained:
Conditions in all cases: mRNA level, 48 h; actives raise or lower the signal
[1] = read-out: growth arrest and DNA damage 45 (GADD45A), GADD45A (gene 1647); experiment: LTEA_HepaRG_GADD45A: Life Technologies and Expression Analysis (LTEA) Assay for growth arrest and DNA damage 45 (GADD45A) using HepaRG (AID 2283458)
How it was run: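 GADD45A expression was measured by TaqMan qRT-PCR against three housekeeping genes (ACTB, GAPDH, POLR2A) after 48 h treatment of HepaRG cells. Eight-point half-log series up to 100 uM in 0.5% DMSO, run in duplicate.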

[2] = read-out: Forkhead box O3 (FOXO3), FOXO3 (gene 2309); experiment: LTEA_HepaRG_FOXO3: Life Technologies and Expression Analysis (LTEA) Assay for Forkhead box O3 (FOXO3) using HepaRG (AID 2283459)
How it was run: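 FOXO3 transcript measured by qRT-PCR (normalized to ACTB, GAPDH, POLR2A) after 48 h exposure of HepaRG cells in serum-free induction medium. Duplicates, eight half-log concentrations up to 100 uM, 0.5% DMSO; gain or loss fitted against DMSO.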

[3] = read-out: growth arrest and DNA damage 45 (GADD45B), GADD45B (gene 4616); experiment: LTEA_HepaRG_GADD45B: Life Technologies and Expression Analysis (LTEA) Assay for growth arrest and DNA damage 45 (GADD45B) using HepaRG (AID 2283461)
How it was run: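 qRT-PCR read-out (Fluidigm TaqMan, housekeeping-normalized) of mRNA change in human HepaRG cells after 48 h chemical exposure; 8-point curve, top 100 uM, half-log steps, 0.5% DMSO vehicle; gain or loss fitted relative to DMSO baseline.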

[4] = read-out: ABC Transporter (ABCC3), ABCC3 (gene 8714); experiment: LTEA_HepaRG_ABCC3: Life Technologies and Expression Analysis (LTEA) Assay for ABC Transporter (ABCC3) using HepaRG (AID 2283462)
How it was run: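 qRT-PCR read-out of ABCC3 transcript, normalized to three housekeeping genes (ACTB, GAPDH, POLR2A), after 48 h chemical exposure of human HepaRG cells. Eight half-log concentrations, highest 100 uM, in 0.5% DMSO; gain or loss fitted relative to DMSO baseline.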

[5] = read-out: ABC Transporter (ABCB11), ABCB11 (gene 8647); experiment: LTEA_HepaRG_ABCB11: Life Technologies and Expression Analysis (LTEA) Assay for ABC Transporter (ABCB11) using HepaRG (AID 2283463)
How it was run: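 ABCB11 transcript levels quantified by TaqMan qRT-PCR against three housekeeping genes after 48 h chemical exposure of HepaRG cultures. Concentrations up to 100 uM in half-log steps, 0.5% DMSO vehicle; both induction and suppression scored.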

[6] = read-out: Broad substrate specificity ATP-binding cassette transporter ABCG2 (Homo sapiens) (UniProt Q9UNQ0); experiment: LTEA_HepaRG_ABCG2: Life Technologies and Expression Analysis (LTEA) Assay for ABC Transporter (ABCG2) using HepaRG (AID 2283465)
How it was run: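 ABCG2 transcript was quantified by TaqMan qRT-PCR against three housekeeping genes in HepaRG cells. Cells were treated in duplicate for 48 h across an 8-point half-log series up to 100 uM, with 0.5% DMSO vehicle. Gain or loss versus DMSO was fit.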

[7] = read-out: ATP-citrate lyase (ACLY), ACLY (gene 47); experiment: LTEA_HepaRG_ACLY: Life Technologies and Expression Analysis (LTEA) Assay for ATP-citrate lyase (ACLY) using HepaRG (AID 2283466)
How it was run: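 ACLY mRNA quantified by qRT-PCR on Fluidigm arrays against three housekeeping genes, after 48 h chemical treatment of HepaRG cells (top concentration 100 uM, half-log steps, 0.5% DMSO vehicle). Up- or down-regulation fitted relative to DMSO.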

[8] = read-out: Alkaline Phosphatase, Placental (ALPP) gene, ALPP (gene 250); experiment: LTEA_HepaRG_ALPP: Life Technologies and Expression Analysis (LTEA) Assay for Alkaline Phosphatase, Placental (ALPP) gene using HepaRG (AID 2283468)
How it was run: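 qRT-PCR readout of ALPP mRNA (Fluidigm TaqMan), normalized to ACTB/GAPDH/POLR2A, after 48 h chemical exposure of HepaRG cells; 8-point half-log series, top 100 uM, 0.5% DMSO vehicle. Bidirectional curve fit versus DMSO baseline.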

[9] = read-out: Bcl-2 (BAD) gene, BAD (gene 572); experiment: LTEA_HepaRG_BAD: Life Technologies and Expression Analysis (LTEA) Assay for Bcl-2 (BAD) gene using HepaRG (AID 2283469)
How it was run: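 Read-out: qRT-PCR of BAD mRNA, normalized to three housekeeping genes. Human HepaRG cultures got 48 h chemical exposure in 0.5% DMSO, duplicate eight-point half-log series topping at 100 uM. Gain or loss of signal fitted versus DMSO vehicle.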

[10] = read-out: Bcl-2 (BAX) gene, BAX (gene 581); experiment: LTEA_HepaRG_BAX: Life Technologies and Expression Analysis (LTEA) Assay for Bcl-2 (BAX) gene using HepaRG (AID 2283470)
How it was run: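 Gene expression measured by Fluidigm qRT-PCR with three housekeeping genes for normalisation. HepaRG cells, plated 48 h beforehand, treated 48 h at up to 100 uM (8-point, half-log) in 0.5% DMSO. Bidirectional fitting versus DMSO.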

[11] = read-out: adenosine kinase (ADK) gene, ADK (gene 132); experiment: LTEA_HepaRG_ADK: Life Technologies and Expression Analysis (LTEA) Assay for adenosine kinase (ADK) gene using HepaRG (AID 2283471)
How it was run: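 Read-out is ADK transcript level measured by qRT-PCR and normalised to three housekeeping genes. Cells are human HepaRG, dosed for 48 h at up to 100 uM in 0.5% DMSO. Gain or loss of signal is fitted against DMSO controls.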

[12] = read-out: Alpha-fetoprotein (AFP) gene, AFP (gene 174); experiment: LTEA_HepaRG_AFP: Life Technologies and Expression Analysis (LTEA) Assay for Alpha-fetoprotein (AFP) gene using HepaRG (AID 2283472)
How it was run: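 AFP transcript measured by TaqMan qRT-PCR with three housekeeping genes for normalization, after 48 h chemical treatment of HepaRG cells (top 100 uM, half-log steps, 0.5% DMSO). Gain or loss fitted against vehicle.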

BCL2L11 (gene 10018) = experiment: LTEA_HepaRG_BCL2L11: Life Technologies and Expression Analysis (LTEA) Assay for Bcl-2 (BCL2L11) gene using HepaRG (AID 2283473)
How it was run: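 HepaRG, 48 h exposure, 8-pt half-log series from 100 uM in 0.5% DMSO, duplicates; qRT-PCR (Fluidigm TaqMan) for BCL2L11, housekeeping-normalized; bidirectional curve fit relative to DMSO baseline.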

[13] = read-out: Apolipoprotein A-V (APOA5) gene, APOA5 (gene 116519); experiment: LTEA_HepaRG_APOA5: Life Technologies and Expression Analysis (LTEA) Assay for Apolipoprotein A-V (APOA5) gene using HepaRG (AID 2283474)
How it was run: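 HepaRG, 48 h chemical exposure in serum-free induction medium, 8-pt half-log series (top 100 uM), 0.5% DMSO vehicle, duplicates. Readout: APOA5 mRNA by qRT-PCR, housekeeping-normalized; bidirectional fit vs DMSO baseline.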

[14] = read-out: Apoptosis regulator Bcl-2 (Homo sapiens) (UniProt P10415); experiment: LTEA_HepaRG_BCL2: Life Technologies and Expression Analysis (LTEA) Assay for Bcl-2 gene using HepaRG (AID 2283475)
How it was run: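 qRT-PCR of BCL2 transcript, normalized to three housekeeping genes (ACTB, GAPDH, POLR2A), after 48 h chemical exposure of HepaRG cells; concentrations top 100 uM with half-log dilutions, 0.5% DMSO vehicle, duplicates; changes up or down fitted relative to vehicle.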

[15] = read-out: Bcl-2 (BID) gene, BID (gene 637); experiment: LTEA_HepaRG_BID: Life Technologies and Expression Analysis (LTEA) Assay for Bcl-2 (BID) gene using HepaRG (AID 2283476)
How it was run: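 Duplicate 48 h treatments of HepaRG cells in serum-free induction medium spanned 100 uM downward in half-log steps, 0.5% DMSO. Transcript change quantified by qRT-PCR against three housekeeping genes, fitted up or down versus DMSO.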

Caspase-3 (Homo sapiens) = Caspase-3 (Homo sapiens) (UniProt P42574); experiment: LTEA_HepaRG_CASP3: Life Technologies and Expression Analysis (LTEA) Assay for cysteine-aspartic acid protease (CASP3) using HepaRG (AID 2283477)
Sequence of Caspase-3 (Homo sapiens) (P42574 whole entry, looked up): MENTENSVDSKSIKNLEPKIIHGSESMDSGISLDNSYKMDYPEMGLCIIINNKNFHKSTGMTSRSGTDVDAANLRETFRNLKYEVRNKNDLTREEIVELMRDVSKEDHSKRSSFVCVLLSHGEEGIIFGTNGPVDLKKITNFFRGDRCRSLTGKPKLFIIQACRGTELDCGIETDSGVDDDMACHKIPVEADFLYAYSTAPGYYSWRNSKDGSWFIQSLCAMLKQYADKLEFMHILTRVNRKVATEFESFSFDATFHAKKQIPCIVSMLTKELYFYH
How it was run: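 HepaRG, 48 h exposure, 8 conc. (top 100 uM, half-log steps, duplicate), 0.5% DMSO vehicle; qRT-PCR of CASP3 transcript, housekeeping-normalised (ACTB/GAPDH/POLR2A); bidirectional curve fit vs DMSO baseline.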

[16] = read-out: ABC Transporter (ABCB1), ABCB1 (gene 5243); experiment: LTEA_HepaRG_ABCB1: Life Technologies and Expression Analysis (LTEA) Assay for ABC Transporter (ABCB1) using HepaRG (AID 2283460)
How it was run: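 ABCB1 transcript level measured by TaqMan qRT-PCR against three housekeeping genes after 48 h chemical exposure of differentiated HepaRG cells. Top concentration 100 uM, half-log steps, eight points, 0.5% DMSO vehicle; bidirectional fit relative to DMSO.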

[17] = read-out: ABC Transporter (ABCC2), ABCC2 (gene 1244); experiment: LTEA_HepaRG_ABCC2: Life Technologies and Expression Analysis (LTEA) Assay for ABC Transporter (ABCC2) using HepaRG (AID 2283464)
How it was run: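 qRT-PCR (TaqMan, Fluidigm array) read-out of ABCC2 mRNA, normalized to three housekeeping genes. Differentiated HepaRG cells were treated 48 h in serum-free induction medium with 8-point half-log series from 100 uM in 0.5% DMSO; curves fitted bidirectionally relative to DMSO.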

[18] = read-out: Peroxisomal acyl-coenzyme A oxidase 1 (ACOX1) gene, ACOX1 (gene 51); experiment: LTEA_HepaRG_ACOX1: Life Technologies and Expression Analysis (LTEA) Assay for Peroxisomal acyl-coenzyme A oxidase 1 (ACOX1) gene using HepaRG (AID 2283467)
How it was run: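 ACOX1 transcript levels were quantified by TaqMan qRT-PCR against three housekeeping genes after 48 h chemical exposure of differentiated human HepaRG cells. Exposure used eight half-log steps topping at 100 uM, 0.5% DMSO vehicle, in duplicate. Bidirectional curve fits were made relative to DMSO.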

Measured: AC50

Sequence of Apoptosis regulator Bcl-2 (Homo sapiens) (P10415 whole entry, looked up): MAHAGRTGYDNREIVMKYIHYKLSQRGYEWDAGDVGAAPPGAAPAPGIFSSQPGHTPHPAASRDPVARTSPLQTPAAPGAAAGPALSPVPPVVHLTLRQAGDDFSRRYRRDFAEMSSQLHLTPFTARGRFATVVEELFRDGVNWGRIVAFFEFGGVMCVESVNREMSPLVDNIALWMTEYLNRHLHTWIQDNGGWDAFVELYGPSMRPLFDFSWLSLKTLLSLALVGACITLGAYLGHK
Sequence of Broad substrate specificity ATP-binding cassette transporter ABCG2 (Homo sapiens) (Q9UNQ0 whole entry, looked up): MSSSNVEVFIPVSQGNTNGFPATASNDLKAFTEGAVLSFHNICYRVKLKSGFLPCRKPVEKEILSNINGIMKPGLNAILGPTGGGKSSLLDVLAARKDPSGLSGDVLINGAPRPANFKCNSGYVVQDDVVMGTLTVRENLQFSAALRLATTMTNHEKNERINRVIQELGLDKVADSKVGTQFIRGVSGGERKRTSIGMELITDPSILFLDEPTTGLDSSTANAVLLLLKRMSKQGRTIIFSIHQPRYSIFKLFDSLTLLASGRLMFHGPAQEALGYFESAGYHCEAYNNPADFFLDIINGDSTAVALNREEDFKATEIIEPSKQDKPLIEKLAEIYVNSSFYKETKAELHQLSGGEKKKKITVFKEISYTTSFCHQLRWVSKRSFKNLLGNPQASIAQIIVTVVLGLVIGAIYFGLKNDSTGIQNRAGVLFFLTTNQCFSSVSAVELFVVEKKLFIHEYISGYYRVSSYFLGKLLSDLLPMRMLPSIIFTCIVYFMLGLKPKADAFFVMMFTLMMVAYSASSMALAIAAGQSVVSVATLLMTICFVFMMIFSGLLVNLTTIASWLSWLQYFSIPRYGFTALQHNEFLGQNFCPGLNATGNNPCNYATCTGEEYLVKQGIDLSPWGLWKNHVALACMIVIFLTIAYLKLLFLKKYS

Cc1ccc2ncccc2c1
not listed: [16] | [17] | [18]
inactive: all other assays above

Cc1nc(-c2ccc3c(c2)CCN(CCC2CCC(NC(=O)/C=C/c4ccc(F)cc4)CC2)CC3)no1 (stereo not given)
not listed: [4] | [17] | [18]
inactive: all other assays above

Cc1c(C(=O)O)c(O)cc2c1C(=O)c1c(O)c([C@@H]3O[C@H](CO)[C@@H](O)[C@H](O)[C@H]3O)c(O)c(O)c1C2=O
not listed: [16] | [18]
inactive: all other assays above

CC(=O)OCCOCCOCCOC(C)=O
not listed: [4] | [7] | [15] | [17] | [18]
inactive: all other assays above

Cc1nc(C)nc(N2C[C@@H](C)N(c3ccnc([C@@H](C)O)n3)[C@@H](C)C2)n1
not listed: [4] | [6] | [17]
inactive: all other assays above

CCCCCCCCCCC
not listed: [4] | [6] | [7] | Caspase-3 (Homo sapiens)
inactive: all other assays above

Cc1ccc(Cl)cc1
not listed: [16] | [17] | [18]
inactive: all other assays above

c1cc(-c2ccncc2)ccn1
not listed: [4] | [5] | [6]
inactive: all other assays above

O=C(O)Cc1ccccc1Nc1c(Cl)cccc1Cl
active: [17] 13000 nM | [12] 19700 nM
not listed: [6] | [7] | [15] | [16]
inactive: all other assays above

Clc1cc(Cl)c(Cl)cc1Cl
not listed: [7] | [15] | [16]
inactive: all other assays above

COCCOCCOC
inactive: [3] | [4] | [17] | [7] | [8] | [10] | BCL2L11 (gene 10018) | [13]
active: [1] 998 nM | [2] 9920 nM | [5] 922 nM | [6] 1370 nM | [18] 9920 nM | [9] 1390 nM | [11] 2170 nM | [12] 517 nM | [14] 723 nM | [15] 1050 nM | Caspase-3 (Homo sapiens) 423 nM

CCCCN(CCCC)CCCC
not listed: [15] | [16] | [18]
inactive: all other assays above

Cc1ccc(C)c(C)c1
not listed: [4] | [6] | [16] | [17] | [18]
inactive: all other assays above

NS(=O)(=O)c1cc2c(cc1Cl)NCNS2(=O)=O
not listed: [6] | [15] | [16] | [17] | [18]
inactive: all other assays above

CCCCCCCCCCO
not listed: [6] | [16] | [17]
inactive: all other assays above

— PubChem BioAssay (EPA / NIEHS)
